The supplement of paper PMC10849652
About 8,800 targets were measured; listed, in parts, are those with a hit and a random draw of the rest. About 0.5% of all pairs of compound and target were hits. Values without a mark were called inactive.

What follows are targets tested with c1ccc([C@@H]2C[C@H]2NC2CCNCC2)cc1 (assay: log2 fold change, soluble protein after heating vs DMSO (PISA); higher = thermal stabilisation; K562 lysate, 10 uM; active = over 0.2 and 3.5 SD of the protein, either way, in both replicates (recomputed)).
Method in brief: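 Quantification was by TMTpro 16plex LC-MS/MS with equalised channel sums, applied to the supernatant after 21,000xg for 90 min. Samples were crude K562 extract at 1 mg/mL protein in PBS pH 7.4 with 1 mM MgCl2, treated with 10 μM compound for 30 min, heated for 3 min across 48°C-58°C, pooled and brought to 0.5% NP-40 at 4°C. Values are log-two fold changes in thermal stability relative to solvent controls, from duplicates.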

UniProt P15313, sequence (P15313 whole entry, looked up): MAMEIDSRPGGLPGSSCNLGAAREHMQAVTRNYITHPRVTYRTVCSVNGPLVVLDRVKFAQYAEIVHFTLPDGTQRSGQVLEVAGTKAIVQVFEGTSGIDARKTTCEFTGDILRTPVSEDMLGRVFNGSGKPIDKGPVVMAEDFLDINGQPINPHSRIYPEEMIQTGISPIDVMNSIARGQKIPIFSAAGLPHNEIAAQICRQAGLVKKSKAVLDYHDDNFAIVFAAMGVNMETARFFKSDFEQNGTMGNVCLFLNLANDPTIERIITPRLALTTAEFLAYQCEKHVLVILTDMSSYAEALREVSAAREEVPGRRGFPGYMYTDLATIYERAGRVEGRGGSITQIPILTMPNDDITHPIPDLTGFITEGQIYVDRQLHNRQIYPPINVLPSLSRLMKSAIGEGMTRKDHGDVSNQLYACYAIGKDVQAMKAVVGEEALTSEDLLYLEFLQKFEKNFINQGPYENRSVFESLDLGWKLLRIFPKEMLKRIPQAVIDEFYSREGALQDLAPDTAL
UniProt Q13554, sequence (Q13554 whole entry, looked up): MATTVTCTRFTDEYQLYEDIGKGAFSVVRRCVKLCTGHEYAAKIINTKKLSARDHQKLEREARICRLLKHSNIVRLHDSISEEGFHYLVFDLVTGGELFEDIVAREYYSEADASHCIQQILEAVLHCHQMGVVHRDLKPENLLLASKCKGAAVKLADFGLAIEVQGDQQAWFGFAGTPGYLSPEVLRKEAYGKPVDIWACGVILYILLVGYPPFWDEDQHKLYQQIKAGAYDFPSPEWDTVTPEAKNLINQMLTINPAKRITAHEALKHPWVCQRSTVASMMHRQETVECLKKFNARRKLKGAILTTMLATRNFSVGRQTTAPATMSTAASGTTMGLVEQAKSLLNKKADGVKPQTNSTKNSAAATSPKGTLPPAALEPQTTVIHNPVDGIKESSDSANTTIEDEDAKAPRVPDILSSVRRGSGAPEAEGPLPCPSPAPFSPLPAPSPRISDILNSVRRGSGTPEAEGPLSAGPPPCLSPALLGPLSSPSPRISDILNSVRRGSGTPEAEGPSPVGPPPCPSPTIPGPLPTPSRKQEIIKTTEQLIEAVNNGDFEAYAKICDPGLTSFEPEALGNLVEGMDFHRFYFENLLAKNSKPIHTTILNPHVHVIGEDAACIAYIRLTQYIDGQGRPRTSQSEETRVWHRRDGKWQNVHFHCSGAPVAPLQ
UniProt O75794, sequence (O75794 whole entry, looked up): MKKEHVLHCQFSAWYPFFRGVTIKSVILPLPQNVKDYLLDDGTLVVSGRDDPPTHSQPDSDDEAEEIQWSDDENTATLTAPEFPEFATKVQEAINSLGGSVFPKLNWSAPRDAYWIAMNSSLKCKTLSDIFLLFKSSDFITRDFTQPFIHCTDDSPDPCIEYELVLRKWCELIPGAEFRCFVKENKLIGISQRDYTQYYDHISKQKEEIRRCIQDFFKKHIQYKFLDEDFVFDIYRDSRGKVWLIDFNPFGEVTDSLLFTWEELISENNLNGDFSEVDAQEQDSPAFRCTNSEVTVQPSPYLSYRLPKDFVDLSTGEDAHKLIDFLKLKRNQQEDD
UniProt Q5T9A4, sequence (Q5T9A4 whole entry, looked up): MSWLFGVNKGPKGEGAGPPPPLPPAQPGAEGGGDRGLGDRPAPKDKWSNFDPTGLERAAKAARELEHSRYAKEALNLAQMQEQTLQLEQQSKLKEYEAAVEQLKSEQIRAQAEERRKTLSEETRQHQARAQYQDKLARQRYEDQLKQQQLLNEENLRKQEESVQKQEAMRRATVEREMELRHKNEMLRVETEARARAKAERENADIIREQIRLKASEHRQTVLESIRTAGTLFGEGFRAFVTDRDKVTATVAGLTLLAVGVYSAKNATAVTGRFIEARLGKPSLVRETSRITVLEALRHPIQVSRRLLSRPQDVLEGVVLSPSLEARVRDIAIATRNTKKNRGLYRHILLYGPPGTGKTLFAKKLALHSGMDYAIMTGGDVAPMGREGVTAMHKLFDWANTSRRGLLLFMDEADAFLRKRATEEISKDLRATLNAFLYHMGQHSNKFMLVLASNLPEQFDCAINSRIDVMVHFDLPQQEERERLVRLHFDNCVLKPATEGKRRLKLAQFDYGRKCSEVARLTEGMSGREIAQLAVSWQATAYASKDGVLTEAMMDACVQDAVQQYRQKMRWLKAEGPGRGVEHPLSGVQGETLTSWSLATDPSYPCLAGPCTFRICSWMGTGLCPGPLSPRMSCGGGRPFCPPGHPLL
UniProt Q53HL2, sequence (Q53HL2 whole entry, looked up): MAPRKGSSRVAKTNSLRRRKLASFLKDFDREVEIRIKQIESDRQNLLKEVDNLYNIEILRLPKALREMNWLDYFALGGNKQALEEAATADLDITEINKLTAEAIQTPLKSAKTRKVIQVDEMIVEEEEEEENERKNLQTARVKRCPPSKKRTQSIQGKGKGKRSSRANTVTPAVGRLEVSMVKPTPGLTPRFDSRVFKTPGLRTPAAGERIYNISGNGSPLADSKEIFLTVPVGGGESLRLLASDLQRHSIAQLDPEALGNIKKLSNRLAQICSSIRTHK
UniProt Q6P1S2, sequence (Q6P1S2 whole entry, looked up): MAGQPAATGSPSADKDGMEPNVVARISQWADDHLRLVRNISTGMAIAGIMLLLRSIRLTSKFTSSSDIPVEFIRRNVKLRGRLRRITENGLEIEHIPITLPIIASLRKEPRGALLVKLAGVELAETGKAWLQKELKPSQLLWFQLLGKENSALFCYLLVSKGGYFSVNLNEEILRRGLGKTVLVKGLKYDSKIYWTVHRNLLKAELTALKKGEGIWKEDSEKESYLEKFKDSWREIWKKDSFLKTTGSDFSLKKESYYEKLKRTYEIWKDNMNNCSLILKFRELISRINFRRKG
UniProt Q15834, sequence (Q15834 whole entry, looked up): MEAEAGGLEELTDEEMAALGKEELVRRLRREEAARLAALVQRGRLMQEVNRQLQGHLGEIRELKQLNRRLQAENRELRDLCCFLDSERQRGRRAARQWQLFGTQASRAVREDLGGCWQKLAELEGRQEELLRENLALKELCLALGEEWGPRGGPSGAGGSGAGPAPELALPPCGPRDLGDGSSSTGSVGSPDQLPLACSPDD
UniProt Q96JB5, sequence (Q96JB5 whole entry, looked up): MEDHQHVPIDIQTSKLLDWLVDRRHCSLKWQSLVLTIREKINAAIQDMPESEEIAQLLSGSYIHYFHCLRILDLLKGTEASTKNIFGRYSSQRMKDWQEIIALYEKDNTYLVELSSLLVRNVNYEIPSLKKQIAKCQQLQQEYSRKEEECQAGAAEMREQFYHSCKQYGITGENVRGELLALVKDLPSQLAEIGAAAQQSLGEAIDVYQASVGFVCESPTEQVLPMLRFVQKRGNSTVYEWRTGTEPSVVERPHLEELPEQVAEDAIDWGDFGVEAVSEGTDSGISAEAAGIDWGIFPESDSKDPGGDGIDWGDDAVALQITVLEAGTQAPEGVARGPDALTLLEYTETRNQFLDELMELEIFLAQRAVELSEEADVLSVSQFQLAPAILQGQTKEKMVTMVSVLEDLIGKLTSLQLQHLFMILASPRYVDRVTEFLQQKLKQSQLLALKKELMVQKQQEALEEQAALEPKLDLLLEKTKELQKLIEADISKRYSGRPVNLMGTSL
UniProt O95429, sequence (O95429 whole entry, looked up): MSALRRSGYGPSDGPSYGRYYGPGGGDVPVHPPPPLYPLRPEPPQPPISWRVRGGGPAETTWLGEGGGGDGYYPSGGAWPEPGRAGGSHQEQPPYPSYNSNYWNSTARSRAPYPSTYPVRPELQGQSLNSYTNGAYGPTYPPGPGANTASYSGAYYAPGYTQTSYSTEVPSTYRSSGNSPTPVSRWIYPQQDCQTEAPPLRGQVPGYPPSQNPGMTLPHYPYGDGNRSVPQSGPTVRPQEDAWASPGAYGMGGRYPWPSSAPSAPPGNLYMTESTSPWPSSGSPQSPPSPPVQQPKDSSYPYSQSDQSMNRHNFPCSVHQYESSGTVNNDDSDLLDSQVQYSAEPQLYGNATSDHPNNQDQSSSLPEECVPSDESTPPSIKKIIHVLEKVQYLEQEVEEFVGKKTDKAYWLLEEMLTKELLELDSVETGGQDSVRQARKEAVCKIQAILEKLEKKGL
UniProt P49069, sequence (P49069 whole entry, looked up): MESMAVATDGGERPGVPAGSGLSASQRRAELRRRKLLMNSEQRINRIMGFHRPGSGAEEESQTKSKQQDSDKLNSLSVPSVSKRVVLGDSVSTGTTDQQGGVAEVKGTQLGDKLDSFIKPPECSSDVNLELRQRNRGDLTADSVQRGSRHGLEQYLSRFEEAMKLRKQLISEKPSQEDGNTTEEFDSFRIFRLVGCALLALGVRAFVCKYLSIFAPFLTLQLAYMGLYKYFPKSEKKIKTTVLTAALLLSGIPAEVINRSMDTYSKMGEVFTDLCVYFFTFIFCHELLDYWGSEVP
UniProt P27824, sequence (P27824 whole entry, looked up): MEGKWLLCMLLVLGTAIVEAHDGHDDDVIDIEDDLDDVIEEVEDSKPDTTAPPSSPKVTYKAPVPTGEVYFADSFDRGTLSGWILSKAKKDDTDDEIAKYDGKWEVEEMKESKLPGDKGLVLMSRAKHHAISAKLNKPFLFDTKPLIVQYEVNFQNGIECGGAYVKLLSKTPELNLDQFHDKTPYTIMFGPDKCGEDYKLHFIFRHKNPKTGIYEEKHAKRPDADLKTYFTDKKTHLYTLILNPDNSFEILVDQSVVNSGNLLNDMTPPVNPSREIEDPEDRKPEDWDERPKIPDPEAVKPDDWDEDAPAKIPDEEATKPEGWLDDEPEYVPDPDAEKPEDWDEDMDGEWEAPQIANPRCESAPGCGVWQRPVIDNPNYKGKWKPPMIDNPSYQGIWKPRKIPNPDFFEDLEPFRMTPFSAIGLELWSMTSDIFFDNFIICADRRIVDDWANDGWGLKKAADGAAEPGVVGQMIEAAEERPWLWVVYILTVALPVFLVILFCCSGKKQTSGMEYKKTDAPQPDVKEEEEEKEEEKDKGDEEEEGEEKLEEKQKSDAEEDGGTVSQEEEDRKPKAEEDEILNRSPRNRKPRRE

| Target | log2 fold change |
| --- | --- |
| C3orf33 (UniProt Q6P1S2) | -0.226 |
| BPHL (UniProt Q86WA6) | 0.014 |
| CDK16 isoform 2 (UniProt Q00536) | -0.049 |
| CAMK2B (UniProt Q13554) | -0.091 |
| CAMLG (UniProt P49069) | 0.074 |
| AUH (UniProt Q13825) | -0.009 |
| CDCA8 (UniProt Q53HL2) | 0.104 |
| CDC42EP4 (UniProt Q9H3Q1) | -0.036 |
| CDK5RAP2 (UniProt Q96SN8) | 0.072 |
| CDK5RAP3 isoform 4 (UniProt Q96JB5) | -0.154 |
| CCDC32 isoform 2 (UniProt Q9BV29) | -0.109 |
| CCDC85B (UniProt Q15834) | -0.034 |
| BCAR1 isoform 6 (UniProt P56945) | 0.107 |
| ATP6V1B1 (UniProt P15313) | -0.157 |
| CANX isoform 2 (UniProt P27824) | -0.046 |
| CDK17 isoform 2 (UniProt Q00537) | -0.146 |
| CDC123 (UniProt O75794) | 0.004 |
| BLM (UniProt P54132) | 0.114 |
| ATAD3B (UniProt Q5T9A4) | 0.172 |
| BAG4 (UniProt O95429) | 0.003 |
| CASC4 (UniProt Q6P4E1) | -0.055 |
| CEP128 (UniProt Q6ZU80) | -0.507 |
